Only some compounds are listed: those with a hit (about 3.7% of all), similar ones and a draw of the others.
TIM10 inh = growth inhibitors of TIM10 yeast strain; S. cerevisiae TIM10 strain growth, BacTiter-Glo luminescence, 24 h; inhibition, % at 10 µM; 330,000 tested, 1.4% active; AID 463195;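 active means inhibition of 40% or more at the single tested concentration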;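 further: wild-type TIM10 isogenic control strain grown at permissive 25 °C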
tim10-1 inh = inhibits growth of tim10-1 mutant yeast. 330,000 tested, 2.2% active. S. cerevisiae tim10-1 ts strain growth, BacTiter-Glo, 24 h. AID 463190. inhibition, % at 20 µM;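 active means inhibition of at least 40%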;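 further: mutant grown at 25 °C; 0% = DMSO wells with yeast and 100% = wells holding no yeast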
Rce1 inh = yeast Ras-converting enzyme inhibition; Q03530; calls only; 290,000 tested, 0.27% active; yeast membranes, quenched prenylated peptide cleavage fluorescence;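 active means fall in fluorescence gain of 50% or more versus controls, with final raw signal at or below 3038400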;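 further: plate controls were neutral control wells for no effect and wells lacking membranes for full effect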
Target sequence (Q03530 whole entry, looked up): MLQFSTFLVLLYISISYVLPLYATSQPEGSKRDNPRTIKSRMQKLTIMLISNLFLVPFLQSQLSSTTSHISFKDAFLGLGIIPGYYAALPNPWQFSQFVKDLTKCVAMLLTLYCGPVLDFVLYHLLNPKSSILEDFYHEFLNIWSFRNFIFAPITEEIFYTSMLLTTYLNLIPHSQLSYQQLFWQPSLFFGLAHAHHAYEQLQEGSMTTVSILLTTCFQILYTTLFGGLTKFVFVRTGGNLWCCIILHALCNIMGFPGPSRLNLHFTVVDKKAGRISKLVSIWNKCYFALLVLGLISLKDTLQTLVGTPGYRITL
tim23-1 inh = tim23-1 yeast growth inhibition; S. cerevisiae tim23-1 growth, BacTiter-Glo luminescence, 24 h; inhibition, % at 20 µM; 330,000 tested, 1.3% active;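 active means growth inhibition of the mutant yeast at or above 50%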;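 further: temperature-sensitive mutant grown at 25 °C; plate controls were DMSO-treated mutant yeast for no effect and medium wells lacking yeast for full effect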
PfHsp90 yeast 2 = inhibits growth of yeast expressing Plasmodium falciparum Hsp90 | S. cerevisiae expressing PfHsp90, BacTiter-Glo ATP, 48 h; yeast lacking PDR1 and PDR3 efflux regulators | inhibition, % at 9.4 µM | 310,000 tested, 0.32% active;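 active means every replicate shows inhibition above about 80%, whatever the replicate mean, limit read from the data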;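 further: 0% = DMSO neutral controls and 100% = 20 µM radicicol positive controls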
tim10-1 conf = confirmation of tim10-1 mutant yeast growth inhibitors | shares compounds with tim10-1 inh | S. cerevisiae tim10-1 ts strain growth, BacTiter-Glo, 24 h | inhibition, % at 20 µM | 7,400 tested, 56% active;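 active means inhibition of yeast growth at or above a set limit in either of two repeat tests at 20 µM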;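 further: tim10-1 mutant grown at permissive 25 °C to find synthetic lethal compounds; 0% = DMSO yeast wells and 100% = medium wells without yeast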
* marks the source's active call; other numbers are inactive results; i = inactive; nt = not tested or not shown; + = active, no number.

SMILES	TIM10 inh	tim10-1 inh	Rce1 inh	tim23-1 inh	PfHsp90 yeast 2	others
Clc1ccc(C(Cn2ccnc2)OCc2csc3c(Cl)cccc23)c(Cl)c1 (stereo unspecified)	-63.5	-6.0	nt	47.7	86.1*
Cc1ccc(-c2nc3ccc(C)cn3c2CC(=O)N(C)C)cc1	5.8	23.6	+	5.2	1.2
COC(=O)C1=CCCN(C)C1	3.3	12.4	i	-3.5	-5.1
Cc1ccc(-n2c(O)c(C=Nc3ccc(S(=O)(=O)N(C)C)cc3)c(=O)[nH]c2=O)cc1	4.7	11.0	i	-9.9	3.1
CNC(=O)O/N=C(\C)Cc1nnn(-c2cc(C)on2)n1	9.7	9.4	nt	-4.6	-3.9
Cc1c(-c2cccc(Cl)c2)nc2ccccc2c1C(=O)N1CCC2(CC1)OCCO2	23.4	25.6	i	28.4	-5.3
CC(C)C(NC(=O)C(C(C)C)N(C)C)C(=O)N(C)C(C(=O)N1CCCC1C(=O)N1CCCC1C(=O)NCc1ccccc1)C(C)C (stereo unspecified)	nt	nt	nt	nt	-30.3
COc1ccc(N2C(=O)CC(N3CC=C(c4ccccc4)CC3)C2=O)cc1 (stereo unspecified)	26.7	42.5*	i	28.5	28.4	tim10-1 conf=22.1
CN1CC(C(=O)c2ccc(Cl)cc2)C(c2ccc(N(C)C)cc2)C1 (stereo unspecified)	0.9	-1.4	i	-3.6	-0.6
CN(C)C(=S)SSC(=S)N(C)C	nt	nt	i	nt	108.2*
CN1CC(C(=O)c2ccc(Cl)cc2)C(c2ccc(Cl)cc2Cl)C1 (stereo unspecified)	19.7	23.6	+	12.4	-0.6
CC(N)Cc1c[nH]c2c1ccc1ccccc12 (stereo unspecified)	6.0	15.1	i	11.1	1.5
Fc1ccc(Cn2nnnc2C(c2ccc(F)cc2)N2CC=C(c3ccc(F)cc3)CC2)cc1 (stereo unspecified)	26.0	31.5	i	26.6	5.5
CC(C)CN1CCN(Cc2ccc(C(F)(F)F)cc2)CC1CCO (stereo unspecified)	-3.3	-0.9	i	4.8	-11.9
CCCCn1c(O)c(C(C)=NCCCN(CC)CC)c(=O)[nH]c1=O	-1.3	14.1	i	15.6	nt
Oc1cc(Cl)c(Cl)c(Cl)c1	nt	nt	nt	nt	-7.0
Cc1nccc2c1[nH]c1ccccc12	0.3	25.5	+	2.7	5.4
O=[N+]([O-])c1ccc(C[n+]2c(-c3ccccc3)cc(-c3ccccc3)cc2-c2ccccc2)cc1	33.2	36.6	+	20.4	3.5
Cc1ccnc(-n2c(-c3ccco3)nc3ccccc3c2=O)c1	-2.3	12.1	+	8.4	10.4
Cc1oc(-c2cccs2)nc1CSCC(=O)N1CCC2(CC1)OCCO2	8.3	10.5	+	25.6	nt
Cn1cnc([N+](=O)[O-])c1Sc1ccc([N+](=O)[O-])cc1	7.2	14.5	i	5.4	-5.0
Oc1cc(Cl)c(Cl)c(Cl)c1Cl	nt	nt	nt	nt	104.2*
C=CCN1CC[C@]23c4c5ccc(O)c4OC2C(=O)CC[C@@]3(O)C1C5 (stereo partly specified)	8.7	22.9	i	0.1	-0.8
COC1CCC(OC2CC(C3(C)CCC4(CC(O)C(C)C(C(C)/C=C(\C)C(=O)C(C)CC(C)C(=O)O)O4)O3)OC3(OC(C4OC(O)(CO)C(C)CC4C)CC3C)C2C)OC1C (stereo unspecified)	nt	nt	nt	nt	105.7*
COCCNC(=O)c1c(N)n(Cc2ccco2)c2nc3ccccc3nc12	3.7	4.0	i	16.4	13.7
SMILES	TIM10 inh	tim10-1 inh	Rce1 inh	tim23-1 inh	PfHsp90 yeast 2	others
O=c1c2ccccc2nc(Cc2ccccc2)n1-c1ccccc1O	0.3	10.7	i	22.4	-55.2
Nc1c(C(=O)OCc2ccccc2)c2nc3ccccc3nc2n1Cc1cccs1	1.5	45.2*	i	22.4	nt	tim10-1 conf=20.1
O=C(COc1ccc2ccc(=O)oc2c1)N1CCC(C(=O)O)(c2ccccc2)CC1	4.6	5.9	+	15.1	0.7
CC(=O)C1C(N2CC2)CC2C3CCC4=CC(=O)CCC4(C)C3CCC21C (stereo unspecified)	nt	nt	nt	nt	-5.3
CN1C(=O)c2ccccc2NC(=O)[C@]12O[C@@H]2c1ccccc1	-14.1	-17.3	+	-3.9	5.5
O=[N+]([O-])c1oc2ccc3ccccc3c2c1CCO	nt	nt	nt	nt	136.4*
CC1(C)CC[C@]2(C)CC[C@]3(C)C4C[C@@H]5OO[C@@]6(O5)C(CCCC6(C)C)[C@]4(C)CC[C@@]3(C)C2C1 (stereo partly specified)	5.5	21.1	nt	15.6	-9.3
CCOC(=O)N(c1ccccc1)P1(=S)OCC(C)O1 (stereo unspecified)	-19.5	50.0*	i	6.6	nt	tim10-1 conf=11.6
COCCCn1c(N)c(C(=O)NCc2ccco2)c2nc3ccccc3nc21	-4.2	15.5	+	8.0	-7.3
O=C1NC(=S)NC(=O)C1=Cc1ccc(Br)s1	14.1	14.6	i	30.7	123.3*
CCCCCCCCCCCCCCCC[N+](C)(C)C	28.6	-14.9	i	43.6	109.1*
COC(=O)C1=C(C(=O)OC)C2OC1c1cc3ccccc3cc12	nt	nt	nt	nt	132.1*
CC1=C(O)C(=O)C=C2C1=CC=C1C2(C)CCC2(C)C3CC(C)(C(=O)O)CCC3(C)CCC12C (stereo unspecified)	nt	nt	nt	nt	125.3*
C[C@@H]1NCCc2cc(O)c(O)cc21	-4.4	5.6	nt	9.6	-18.0
CCOc1cc(-c2nc3c(C)cccn3c2NCC2CCCO2)ccc1O (stereo unspecified)	30.8	21.8	+	16.5	7.3
Fc1ccc(C(OCCN2CCN(CCCc3ccccc3)CC2)c2ccc(F)cc2)cc1	-78.4	-54.5	i	-65.1	17.5
CC(C)NC(=O)c1ccc(N2CC3CC(C2)c2cccc(=O)n2C3)c([N+](=O)[O-])c1 (stereo unspecified)	-9.9	7.4	i	14.3	4.4
COc1ccc(C)cc1NC1=NCCCS1	-6.2	-5.3	i	-8.0	1.8
COCCCn1c(N)c(C(=O)OC(C)COC)c2nc3ccccc3nc21 (stereo unspecified)	3.8	-2.2	i	19.8	-18.0
Clc1ccc(CCC(Cn2ccnc2)Sc2c(Cl)cccc2Cl)cc1 (stereo unspecified)	-63.0	-6.5	nt	-38.8	88.0*
c1ccc(CCCN2CCN(CCOC(c3ccccc3)c3ccccc3)CC2)cc1	-52.4	-66.8	+	-66.5	2.0
Cc1c(C(=O)C(=O)N2CCC3(CC2)OCCO3)c2ccccc2n1C	-0.4	8.9	i	19.1	-8.9
O=[N+]([O-])c1cc(Cl)c(O)c(-[n+]2c(-c3ccccc3)cc(-c3ccccc3)cc2-c2ccccc2)c1	-1.0	9.6	i	11.1	3.0
c1cc2c(cc1[C@H]1OCC3C1CO[C@@H]3c1ccc3c(c1)OCO3)OCO2 (stereo partly specified)	-8.0	17.0	nt	35.8	22.3
